{"source": "PubChem BioAssay (NCATS)", "key": {"[1]": {"biological_target": "Glucocorticoid receptor (Homo sapiens) (UniProt P04150)", "sequence (P04150 whole entry, looked up, the tested form may be a part)": "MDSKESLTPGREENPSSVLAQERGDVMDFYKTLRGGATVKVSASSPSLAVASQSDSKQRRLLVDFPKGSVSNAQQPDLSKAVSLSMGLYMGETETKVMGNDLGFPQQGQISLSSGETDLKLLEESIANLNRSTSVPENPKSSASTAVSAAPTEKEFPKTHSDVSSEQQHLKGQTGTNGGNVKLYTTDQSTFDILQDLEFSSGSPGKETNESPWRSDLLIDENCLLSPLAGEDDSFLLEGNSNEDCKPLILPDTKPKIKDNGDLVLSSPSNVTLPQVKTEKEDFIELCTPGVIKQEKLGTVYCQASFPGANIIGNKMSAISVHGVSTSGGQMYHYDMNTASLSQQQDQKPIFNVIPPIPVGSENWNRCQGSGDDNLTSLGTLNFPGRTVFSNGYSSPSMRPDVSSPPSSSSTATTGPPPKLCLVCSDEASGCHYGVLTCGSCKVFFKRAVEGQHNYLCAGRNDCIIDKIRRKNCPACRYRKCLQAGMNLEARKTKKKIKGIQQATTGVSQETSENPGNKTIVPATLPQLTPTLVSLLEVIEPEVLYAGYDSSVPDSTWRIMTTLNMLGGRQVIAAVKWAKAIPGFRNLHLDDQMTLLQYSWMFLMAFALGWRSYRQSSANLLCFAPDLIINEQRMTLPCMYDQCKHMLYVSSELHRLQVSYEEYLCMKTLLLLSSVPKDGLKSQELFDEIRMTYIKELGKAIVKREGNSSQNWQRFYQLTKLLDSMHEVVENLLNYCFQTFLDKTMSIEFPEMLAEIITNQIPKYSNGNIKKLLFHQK", "experiment": "GR-EFC Redistribution (AID 451; calls by dose curve; further: potency means the concentration at half of the fitted maximal effect)", "settings": "CHO-K1 GR-EFC translocation, beta-gal luminescence, 2 h", "summary_of_the_method": "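Translocation of GR-ED fusion to nuclear EA restores b-gal, read by luminescence after 1 h room-temperature detection. Engineered CHO-K1 biosensor cells, 1,000/well, exposed 2 h at 37 C to titrations up to 46 uM final.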"}, "[2]": {"biological_target": "Mitogen-activated protein kinase 10 (Mus musculus) (UniProt Q61831)", "experiment": "JNK3 AlphaScreen Assay (AID 530; active means well fitted curve in either direction with a large enough effect, not every such curve was filed as active;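 further: kinase came from lysate of stimulated human HepG2 cells; signal reports phosphorylation of biotinylated GST-cJun 1-79 at Ser73 with 10 µM ATP; series mostly up to about 57 µM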)", "summary_of_the_method": "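Compound titrations were preincubated 15 minutes at room temperature with substrate, antibody and pre-activated JNK3-containing HepG2 lysate. Reactions were started with 10 uM ATP and stopped with EDTA-containing bead buffer for AlphaScreen detection.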"}, "[3]": {"biological_target": "3',5'-cyclic-AMP phosphodiesterase 4B (Homo sapiens) (UniProt Q07343)", "sequence (Q07343 whole entry, looked up)": "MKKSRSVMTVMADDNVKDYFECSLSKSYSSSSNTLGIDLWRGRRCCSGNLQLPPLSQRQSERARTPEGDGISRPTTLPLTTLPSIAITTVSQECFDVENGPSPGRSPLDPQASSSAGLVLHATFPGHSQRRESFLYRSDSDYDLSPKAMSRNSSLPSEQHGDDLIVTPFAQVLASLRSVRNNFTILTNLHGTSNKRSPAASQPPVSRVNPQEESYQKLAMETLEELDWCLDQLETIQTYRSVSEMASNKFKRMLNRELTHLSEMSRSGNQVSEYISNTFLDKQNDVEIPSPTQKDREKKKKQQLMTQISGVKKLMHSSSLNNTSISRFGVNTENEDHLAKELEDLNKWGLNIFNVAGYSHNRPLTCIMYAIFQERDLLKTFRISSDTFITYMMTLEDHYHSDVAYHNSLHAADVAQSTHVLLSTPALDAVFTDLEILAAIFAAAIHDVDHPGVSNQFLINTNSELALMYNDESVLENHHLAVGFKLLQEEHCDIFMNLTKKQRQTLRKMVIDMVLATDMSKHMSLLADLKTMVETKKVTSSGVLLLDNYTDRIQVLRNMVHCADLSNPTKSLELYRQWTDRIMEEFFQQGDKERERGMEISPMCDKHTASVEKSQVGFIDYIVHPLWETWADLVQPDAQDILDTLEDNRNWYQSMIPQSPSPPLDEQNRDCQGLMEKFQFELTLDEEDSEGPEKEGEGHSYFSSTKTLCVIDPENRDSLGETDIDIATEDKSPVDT", "experiment": "qHTS Assay for Inhibitors of PDE-IV (AID 607; active means well fitted activation curve with a large enough effect in the main read-out, with a control signal flat, not every such curve was filed as active)", "summary_of_the_method": "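HEK293 ACTOne cells with CNG channel (1000/well), endogenous PDE4; membrane potential dye, compounds up to 22.9 uM final. Fluorescence Ex 535/Em 590; RO 20-1724 (100 uM final) as reference.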"}, "[4]": {"biological_target": "Cytochrome P450 2C9 (Homo sapiens) (UniProt P11712)", "sequence (P11712 whole entry, looked up)": "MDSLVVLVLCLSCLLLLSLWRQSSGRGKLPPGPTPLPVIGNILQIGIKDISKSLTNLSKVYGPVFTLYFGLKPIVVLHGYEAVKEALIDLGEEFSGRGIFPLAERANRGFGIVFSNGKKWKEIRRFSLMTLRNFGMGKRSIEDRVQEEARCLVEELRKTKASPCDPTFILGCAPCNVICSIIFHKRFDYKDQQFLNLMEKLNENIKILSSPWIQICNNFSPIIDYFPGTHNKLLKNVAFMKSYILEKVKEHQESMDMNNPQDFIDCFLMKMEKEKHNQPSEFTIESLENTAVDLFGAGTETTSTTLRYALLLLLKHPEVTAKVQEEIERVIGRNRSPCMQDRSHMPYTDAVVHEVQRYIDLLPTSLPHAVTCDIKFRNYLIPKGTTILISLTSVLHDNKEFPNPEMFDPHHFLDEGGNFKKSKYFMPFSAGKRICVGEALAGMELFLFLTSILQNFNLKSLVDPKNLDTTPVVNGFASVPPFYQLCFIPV", "experiment": "qHTS Assay for Inhibitors and Substrates of Cytochrome P450 2C9 (AID 883); further: nearly all actives have a fitted effect of over 60% in size", "summary_of_the_method": "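Inhibition of CYP2C9 is scored as loss of luminescence, with 57uM sulphaphenazole defining 100% inhibition. Substrate Luciferin-H is used at 100uM, equal to its KM; enzyme at 10nM in 25mM KPO4, 60 min at 37C with NADPH regeneration.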"}, "[5]": {"biological_target": "Cytochrome P450 2D6 (Homo sapiens) (UniProt P10635)", "sequence (P10635 whole entry, looked up)": "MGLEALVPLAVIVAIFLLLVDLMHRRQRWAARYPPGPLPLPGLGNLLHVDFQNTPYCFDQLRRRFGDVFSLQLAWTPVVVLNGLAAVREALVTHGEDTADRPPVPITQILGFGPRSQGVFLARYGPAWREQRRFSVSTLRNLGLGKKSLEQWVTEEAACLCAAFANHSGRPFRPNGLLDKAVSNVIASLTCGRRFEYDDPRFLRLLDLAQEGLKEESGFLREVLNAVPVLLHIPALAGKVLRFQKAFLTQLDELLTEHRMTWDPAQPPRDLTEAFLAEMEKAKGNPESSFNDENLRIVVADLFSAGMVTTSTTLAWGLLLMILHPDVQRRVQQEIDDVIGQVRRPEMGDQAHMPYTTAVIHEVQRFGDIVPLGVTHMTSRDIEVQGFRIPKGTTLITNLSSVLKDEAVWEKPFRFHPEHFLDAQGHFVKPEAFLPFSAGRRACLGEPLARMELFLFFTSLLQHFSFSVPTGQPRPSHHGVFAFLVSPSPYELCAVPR", "experiment": "qHTS Assay for Inhibitors and Substrates of Cytochrome P450 2D6 (AID 891);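 further: luciferin methyl ether substrate demethylated by CYP2D6 with NADPH regeneration; nearly all actives have a fitted effect of over 60% in size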", "summary_of_the_method": "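Human CYP2D6 (5 nM) with 30 uM Luciferin-ME EGE (at Km) in 100 mM KPO4, compound preincubated 10 min, then NADPH regeneration system for 60 min at room temperature. Luciferin read by luminescence; normalized to 1.43 uM quinidine.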"}, "[6]": {"biological_target": "Cytochrome P450 2C19 (Homo sapiens) (UniProt P33261)", "sequence (P33261 whole entry, looked up)": "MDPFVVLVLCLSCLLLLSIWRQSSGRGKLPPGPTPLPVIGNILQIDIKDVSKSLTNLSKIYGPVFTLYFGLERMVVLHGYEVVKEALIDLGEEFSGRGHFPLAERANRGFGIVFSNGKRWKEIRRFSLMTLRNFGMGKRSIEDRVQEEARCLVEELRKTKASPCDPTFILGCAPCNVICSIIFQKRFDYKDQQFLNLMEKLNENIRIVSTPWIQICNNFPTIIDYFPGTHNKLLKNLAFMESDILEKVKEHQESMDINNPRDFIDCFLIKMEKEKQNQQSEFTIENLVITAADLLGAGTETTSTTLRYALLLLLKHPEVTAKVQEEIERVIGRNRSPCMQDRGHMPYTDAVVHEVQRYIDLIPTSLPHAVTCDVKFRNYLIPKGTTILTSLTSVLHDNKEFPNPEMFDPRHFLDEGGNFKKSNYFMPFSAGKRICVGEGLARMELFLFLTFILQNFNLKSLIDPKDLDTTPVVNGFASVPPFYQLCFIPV", "experiment": "qHTS Assay for Inhibitors and Substrates of Cytochrome P450 2C19 (AID 899); further: nearly all actives have a fitted effect of over 60% in size", "summary_of_the_method": "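5nM enzyme + 10uM Luciferin-H EGE (=KM), 50mM KPO4; cpd pin-transferred, 10 min 37C; NADPH regen, 60 min 37C; stopped w/ luciferin detection reagent, 20 min; luminescence. Normalized to 57uM ketoconazole (AC100).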"}, "[7]": {"biological_target": "Tyrosyl-DNA phosphodiesterase 1 (Homo sapiens) (UniProt Q9NUW8)", "sequence (Q9NUW8 whole entry, looked up)": "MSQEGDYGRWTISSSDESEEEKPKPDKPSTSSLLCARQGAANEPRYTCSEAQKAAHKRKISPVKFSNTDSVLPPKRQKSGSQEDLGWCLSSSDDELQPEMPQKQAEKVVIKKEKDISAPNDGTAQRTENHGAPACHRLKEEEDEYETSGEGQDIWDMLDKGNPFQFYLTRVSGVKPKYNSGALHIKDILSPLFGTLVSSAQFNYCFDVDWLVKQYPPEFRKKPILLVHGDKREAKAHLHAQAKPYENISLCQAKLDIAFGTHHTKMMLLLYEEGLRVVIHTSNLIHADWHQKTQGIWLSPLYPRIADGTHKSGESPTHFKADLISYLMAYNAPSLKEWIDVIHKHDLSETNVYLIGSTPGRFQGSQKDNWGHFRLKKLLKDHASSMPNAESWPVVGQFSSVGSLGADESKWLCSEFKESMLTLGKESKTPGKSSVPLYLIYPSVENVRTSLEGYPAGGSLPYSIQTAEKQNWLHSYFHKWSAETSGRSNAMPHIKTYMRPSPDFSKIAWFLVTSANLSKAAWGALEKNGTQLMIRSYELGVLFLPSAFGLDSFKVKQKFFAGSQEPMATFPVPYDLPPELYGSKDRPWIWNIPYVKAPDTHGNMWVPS", "experiment": "Confirmation Assay for Inhibitors of Tyrosyl-DNA Phosphodiesterase (TDP1) (AID 489007); further: potency means the concentration at half of the fitted maximal effect; nearly all actives have a fitted effect of over 40% in size", "settings": "recombinant human TDP1 enzymatic activity, dose-response", "summary_of_the_method": "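Recombinant human Tdp1 (1 nM final), expressed in E. coli, preincubated 15 min with compound. Then 15 nM 5'-biotin/3'-phosphotyrosine-FITC DNA substrate added for 5 min at room temperature. AlphaScreen beads (10 ug/ml) added for 10 min; cleavage gives signal loss.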"}}, "note": "Unmarked numbers belong to inactive results. Records with an inconclusive call do not appear. Entries that show only a call come without a potency. Active and inactive are the calls of the source. Unless noted, the call rests on the fitted dose curve; in most records, active means well fitted curve in the direction sought with a large enough effect; inconclusive means small, poorly fitted or top-dose-only effect, or another doubt; inactive means no such curve, though single readings can be large; an effect the other way counts as inactive or inconclusive.", "data": [{"smiles": "CC(C)C[C@@H](CC(=O)N[C@@H](CCC(=O)O)CC(=O)O)NC(=O)[C@@H]1CCCC[C@H]1NC(=O)C[C@H](CCCN)NC(=O)C[C@H](Cc1c[nH]c2ccccc12)NC(=O)[C@@H]1CCCC[C@H]1N", "values": [{"measurement": "Potency", "setting": "[1]", "value": "> 46", "unit": "µM"}, {"measurement": "Potency", "setting": "[2]", "value": "inactive"}, {"measurement": "Potency", "setting": "[3]", "value": "inactive"}, {"measurement": "Potency", "setting": "[4]", "value": "inactive"}, {"measurement": "Potency", "setting": "[5]", "value": "inactive"}, {"measurement": "Potency", "setting": "[6]", "value": "inactive"}]}, {"smiles": "Cc1ccc(CN2C(=O)N/C(=C\\c3ccc(-c4ccc(C(=O)O)cc4C)o3)C2=O)cc1", "values": [{"measurement": "Potency", "setting": "[7]", "value": "7.94 µM (active)"}]}, {"smiles": "CC(C)C[C@@H](CC(=O)N[C@@H](CCCN)CC(=O)N[C@@H]1CCNC[C@H]1C(=O)N[C@H](CC(=O)N[C@@H](CCC(=O)O)CC(=O)O)Cc1ccccc1)NC(=O)[C@@H]1CCCC[C@H]1N", "values": [{"measurement": "Potency", "setting": "[1]", "value": "> 46", "unit": "µM"}, {"measurement": "Potency", "setting": "[3]", "value": "inactive"}, {"measurement": "Potency", "setting": "[4]", "value": "inactive"}, {"measurement": "Potency", "setting": "[6]", "value": "inactive"}]}, {"smiles": "CN(C)c1nc(-c2ccccc2)c2cnn(Cc3ccccc3)c2n1", "values": [{"measurement": "Potency", "setting": "[7]", "value": "63.1 µM (active)"}]}, {"smiles": "NCCC[C@@H](CC(=O)N[C@@H]1CCCC[C@H]1C(=O)N[C@H](CC(=O)N[C@@H](CCC(=O)O)CC(=O)O)Cc1c[nH]c2ccccc12)NC(=O)C[C@H](Cc1c[nH]c2ccccc12)NC(=O)[C@@H]1CCCC[C@H]1N", "values": [{"measurement": "Potency", "setting": "[1]", "value": "> 46", "unit": "µM"}, {"measurement": "Potency", "setting": "[3]", "value": "inactive"}, {"measurement": "Potency", "setting": "[4]", "value": "inactive"}, {"measurement": "Potency", "setting": "[5]", "value": "inactive"}]}, {"smiles": "CC(C)C[C@@H](CC(=O)N[C@@H](CCC(=O)O)CC(=O)O)NC(=O)[C@@H]1CNCC[C@H]1NC(=O)C[C@@H](NC(=O)C[C@H](Cc1c[nH]c2ccccc12)NC(=O)[C@@H]1CNCC[C@H]1N)C(C)C", "values": [{"measurement": "Potency", "setting": "[1]", "value": "> 46", "unit": "µM"}, {"measurement": "Potency", "setting": "[3]", "value": "inactive"}, {"measurement": "Potency", "setting": "[4]", "value": "inactive"}, {"measurement": "Potency", "setting": "[5]", "value": "inactive"}, {"measurement": "Potency", "setting": "[6]", "value": "inactive"}]}, {"smiles": "Cc1c(-c2ccc(Cl)cc2)oc(=O)c2c(N)n(-c3ccccc3)nc12", "values": [{"measurement": "Potency", "setting": "[7]", "value": "25.1 µM (active)"}]}, {"smiles": "CC(C)[C@@H](CC(=O)N[C@@H]1CCCC[C@H]1C(=O)N[C@H](CC(=O)N[C@@H](CCC(=O)O)CC(=O)O)Cc1ccccc1)NC(=O)C[C@H](Cc1c[nH]c2ccccc12)NC(=O)[C@@H]1CNCC[C@H]1N", "values": [{"measurement": "Potency", "setting": "[1]", "value": "> 46", "unit": "µM"}, {"measurement": "Potency", "setting": "[3]", "value": "inactive"}, {"measurement": "Potency", "setting": "[4]", "value": "inactive"}, {"measurement": "Potency", "setting": "[5]", "value": "inactive"}, {"measurement": "Potency", "setting": "[6]", "value": "inactive"}]}, {"smiles": "CC(C)C[C@@H](CC(=O)N[C@H](CC(=O)N[C@@H]1CCCC[C@H]1C(=O)N[C@H](CC(=O)N[C@@H](CCC(=O)O)CC(=O)O)CC(C)C)C(C)C)NC(=O)[C@@H]1CNCC[C@H]1N", "values": [{"measurement": "Potency", "setting": "[1]", "value": "> 46", "unit": "µM"}, {"measurement": "Potency", "setting": "[3]", "value": "inactive"}, {"measurement": "Potency", "setting": "[4]", "value": "inactive"}, {"measurement": "Potency", "setting": "[5]", "value": "inactive"}]}]}
